Measured values reported in PubChem BioAssay.
Entries with a potency or affinity are not part of this list. Activity calls are given as the source filed them.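 How the source made its calls: active means primary screen activator hit with a dose response curve and TRPC4 channel activation at any tested dose; inactive means no activation, no dose response, or not a primary hit.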

Biological target: Short transient receptor potential channel 4 (Mus musculus) (UniProt Q9QUQ5)
Experiment: mouse TRPC4 channel activators, dose response, cell-based, HEK293 TRPC4/mu-opioid, Fluo-4 calcium (AID 434937)
Conditions: HEK293 TRPC4 cells, Fluo-4 calcium fluorescence ratio; series mostly up to 20 µM

Short transient receptor potential channel 4 (Mus musculus), sequence (Q9QUQ5 whole entry, looked up): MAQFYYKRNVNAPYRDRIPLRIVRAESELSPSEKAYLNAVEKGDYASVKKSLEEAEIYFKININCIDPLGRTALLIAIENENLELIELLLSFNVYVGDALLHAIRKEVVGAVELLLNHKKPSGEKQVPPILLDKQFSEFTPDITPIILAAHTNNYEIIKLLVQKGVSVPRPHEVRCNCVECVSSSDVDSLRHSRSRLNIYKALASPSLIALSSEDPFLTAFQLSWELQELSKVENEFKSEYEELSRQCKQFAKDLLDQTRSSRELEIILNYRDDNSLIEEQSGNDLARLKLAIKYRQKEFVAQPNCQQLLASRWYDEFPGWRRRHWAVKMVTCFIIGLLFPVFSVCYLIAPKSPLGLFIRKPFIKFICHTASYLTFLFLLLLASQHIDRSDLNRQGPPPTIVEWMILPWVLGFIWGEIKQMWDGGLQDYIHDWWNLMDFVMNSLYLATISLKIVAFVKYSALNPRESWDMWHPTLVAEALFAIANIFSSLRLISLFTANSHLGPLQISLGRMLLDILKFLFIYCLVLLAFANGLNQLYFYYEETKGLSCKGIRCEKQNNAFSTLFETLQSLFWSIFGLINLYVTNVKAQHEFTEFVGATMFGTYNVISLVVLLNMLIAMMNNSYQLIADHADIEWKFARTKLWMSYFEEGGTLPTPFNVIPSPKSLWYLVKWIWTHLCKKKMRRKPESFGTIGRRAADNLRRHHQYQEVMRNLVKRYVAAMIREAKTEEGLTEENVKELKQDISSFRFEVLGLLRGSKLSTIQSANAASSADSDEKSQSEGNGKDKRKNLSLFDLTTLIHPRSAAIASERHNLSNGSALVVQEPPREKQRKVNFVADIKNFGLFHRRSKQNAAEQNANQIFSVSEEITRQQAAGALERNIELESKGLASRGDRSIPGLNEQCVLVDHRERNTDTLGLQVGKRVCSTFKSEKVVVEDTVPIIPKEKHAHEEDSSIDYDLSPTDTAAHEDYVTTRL

outcome, inactive:
COc1cc(/C=C2\C(=N)N3N=C(S(C)(=O)=O)SC3=NC2=O)ccc1OC(=O)c1cccs1
c1ccc(CN2CCN(c3nc4ccccc4s3)CC2)cc1
COc1ccccc1N(C(=O)c1snc(C(N)=O)c1N)C(C(=O)NCc1ccccc1)c1ccc(O)cc1 (centres undefined)
Cc1ccc(SC(CC(=O)c2ccc(C(C)(C)C)cc2)C(=O)O)cc1 (centres undefined)
COc1ccc(C2CC(=O)c3cnc(N4CCN(Cc5ccccc5)CC4)nc3C2)cc1 (centres undefined)
CC(=O)Nc1ccc(S(=O)(=O)N2CCN(CCCOc3cc(C)ccc3C)CC2)cc1
COc1cc(/C=C/C(=O)OCC(=O)Nc2c(C)n(C)n(-c3ccccc3)c2=O)ccc1OCC#N
Cc1cc2oc(C(=O)N(Cc3ccco3)C3CCS(=O)(=O)C3)cc(=O)c2cc1Cl (centres undefined)
CCOCCCn1cnc2c(c1=O)c1nc3ccccc3nc1n2-c1ccc(C)cc1
O=C(c1ccccc1F)N1CCN(c2ccc([N+](=O)[O-])cc2-n2cccc2)CC1
CN(CC(=O)Nc1ccc(F)cc1)C(=O)COC(=O)c1ccccc1
O=C(NC1CC1)c1ccc2c(c1)N(Cc1ccc(Cl)cc1)CCS2
O=C(Nc1ccc2c(c1)OCO2)c1cnn2cccnc12
CCc1nc2ccccc2n1Cc1ccccc1F
CN(Cc1ccco1)C(=O)Cn1ncc2c([nH]c3ccccc32)c1=O
CN1CCN(NC(=O)Nc2cc(Cl)cc(Cl)c2)CC1
Cc1ccc2nc(C(=O)N3CCc4c([nH]c5ccccc45)C3c3ccccn3)cn2c1 (centres undefined)
Clc1ccc(N=C2SCC3CCCCN23)cc1 (centres undefined)
O=S(=O)(c1ccc(Oc2ccc(Br)cc2)cc1)N1CCOCC1
O=S(=O)(Nc1ccc(S(=O)(=O)Nc2cccc3ccccc23)cc1)c1ccccc1
COc1ccc(N(C(=O)c2snc(C(N)=O)c2N)C(C(=O)NC2CCCCC2)c2ccc(C)o2)c(OC)c1 (centres undefined)
Cc1ccc(S(=O)(=O)Nc2ccc(N=Nc3ccc(O)cc3)cc2)cc1
O=C(c1ccccc1)c1coc2ccc(O)c(CN3CCOCC3)c12
CCOc1ccc(N=CNc2ccc(OCC)cc2)cc1
COCCSc1ccccc1C(=O)N1CCC(Cc2ccccc2)CC1
O=C(c1ccccc1F)N1CCN(c2ccc([N+](=O)[O-])c3cccnc23)CC1
Cc1ccc(NS(=O)(=O)c2cc(C(=O)N3CCc4ccccc4C3)ccc2Cl)cc1
CCn1cc(CN2CCC(n3nccc3NC(=O)CCOc3ccccc3)CC2)c(C)n1
CCN1CCN(c2ccc(S(=O)(=O)N3CCCCC3)cc2NC(=O)COc2cc(C)ccc2Cl)CC1
CN(C)CCCCOc1cccc(Br)c1
CC(C)c1ccc(C(C)NCCS(=O)(=O)c2ccc(Br)cc2)cc1 (centres undefined)
COc1cc2c(C(=O)N3CCN(C)CC3)c(CSc3ccccc3)n(C)c2cc1Br
Cc1c(N2C(=O)/C(=C/c3ccccc3)SC2=S)c(=O)n(-c2ccccc2)n1C
Cc1n[nH]c(C)c1Cc1c(F)cccc1Cl
O=C(Nc1ccc([N+](=O)[O-])cn1)C1CCCCC1
O=c1[nH][nH]c(-c2ccccc2)c1C=Nc1ccc(F)cc1F
COc1ccccc1C1/C(=C(\O)c2ccc3c(c2)OCCO3)C(=O)C(=O)N1Cc1cccnc1 (centres undefined)
CCN(CC)CCSc1nnc2c3ccccc3n(Cc3ccccc3)c2n1
CCCn1c(SCC(=O)N2c3ccccc3Sc3ccccc32)nc2c1c(=O)n(C)c(=O)n2C
